# Test results: PubChem BioAssay (NCI)
# Where “and” joins values, the source holds several entries; their conditions need not be identical. Equal values may be shown once. About 83,000 compounds went through this panel and 20% of them were active in at least one assay; those are over-represented in the sample as a whole.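 Negative percent growth values reflect cell death: -40 means 40% of the cells present at the start died, and -100 means all died.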 Calls of active or inactive are those of the source. Rule for the calls: active = growth percent below 10; inactive = the rest.
# Tests used:
# Test in all cases: NCI-60 one-dose screen, 48 h (100 = growth as untreated, 0 = no growth, -100 = all killed)
# Conditions in all cases: 10 µM unless noted
# [1] = system: NCI-H23 lung
# [2] = system: NCI-H226 lung
# [3] = system: NCI-H322M lung
# [4] = system: HOP-62 NSCLC
# [5] = system: NCI-H460 lung
# [6] = system: HOP-92 NSCLC
# [7] = system: NCI-H522 lung
# [8] = system: A549/ATCC NSCLC
# [9] = system: 786-0 renal
# [10] = system: COLO 205 colon
# [11] = system: DU-145 prostate
# [12] = system: K-562 leukemia
# [13] = system: MALME-3M melanoma
# [14] = system: MDA-MB-231 breast
# [15] = system: RXF 393 renal
# [16] = system: SF-268 CNS
# [17] = system: SF-295 CNS
# [18] = system: SF-539 CNS
# [19] = system: UACC-257 melanoma
# [20] = system: M14 melanoma
Compound,growth [1],growth [2],growth [3],growth [4],growth [5],growth [6],growth [7],growth [8],growth [9],growth [10],growth [11],growth [12],growth [13],growth [14],growth [15],growth [16],growth [17],growth [18],growth [19],growth [20]
CCC1(NC(=O)c2cc(F)c(F)c(F)c2F)C(=O)NC(=O)N(C(C)C)C1=O (stereo not given),47% (inactive),139% (inactive),90.2% (inactive),101% (inactive),99.7% (inactive),79.9% (inactive),-5.62% (active),75.9% (inactive),101% (inactive),141% (inactive),143% (inactive),-26.7% (active),90.4% (inactive),81.5% (inactive),79.8% (inactive),114% (inactive),107% (inactive),97.5% (inactive),70.4% (inactive),50% (inactive)
CC12CCC3C4CCC(=O)C=C4CCC3C1CC1CC(=O)OC12 (stereo not given),96.2% (inactive),93.7% (inactive),89.9% (inactive),88% (inactive),104% (inactive),92.7% (inactive),79% (inactive),84.5% (inactive),107% (inactive),105% (inactive),112% (inactive),95.5% (inactive),103% (inactive),97.6% (inactive),110% (inactive),98% (inactive),103% (inactive),101% (inactive),80.7% (inactive),104% (inactive)
Cc1cc2c(cc1-c1ccnc(/C=C/C(=O)O)c1)C(C)(C)CCC2(C)C,88.1% (inactive),78.8% (inactive),106% (inactive),96.8% (inactive),85.3% (inactive),56.5% (inactive),76.2% (inactive),77.1% (inactive),79.6% (inactive),124% (inactive),105% (inactive),85.5% (inactive),64.8% (inactive),75.5% (inactive),79.4% (inactive),86.6% (inactive),88.6% (inactive),78.2% (inactive),87.4% (inactive),78.2% (inactive)
CN(C)c1ccc([N+](=O)[O-])c([N+](=O)[O-])c1,109% (inactive) and 96.9% (inactive),113% (inactive) and 105% (inactive),111% (inactive) and 101% (inactive),113% (inactive) and 122% (inactive),110% (inactive) and 109% (inactive),101% (inactive) and 104% (inactive),-70.3% (active) and 64.7% (inactive),101% (inactive) and 88.3% (inactive),116% (inactive) and 106% (inactive),106% (inactive) and 122% (inactive),103% (inactive) and 113% (inactive),113% (inactive) and 104% (inactive),100% (inactive),98.4% (inactive) and 99.1% (inactive),111% (inactive) and 95.3% (inactive),106% (inactive) and 111% (inactive),112% (inactive) and 106% (inactive),128% (inactive) and 104% (inactive),95.7% (inactive) and 88.2% (inactive),99.4% (inactive) and 93.7% (inactive)
CC/C(Cc1ccccc1)=C(\c1ccc(OCCN2CCCC2)cc1)c1ccc(OC(=O)NCc2ccccc2)cc1,90.8% (inactive),92.1% (inactive),84.9% (inactive),76.7% (inactive),-45.2% (active),38.6% (inactive),81.5% (inactive),42.4% (inactive),20.7% (inactive),-66.6% (active),61.1% (inactive),-39.1% (active),-59.6% (active),51.6% (inactive),56.5% (inactive),67.7% (inactive),86.2% (inactive),59% (inactive),58.1% (inactive),-60.7% (active)
O=S(OO)c1cc(Cl)c(O)c(Cl)c1 (stereo not given),101% (inactive),109% (inactive),97.7% (inactive),105% (inactive),102% (inactive),92.1% (inactive),102% (inactive),94.7% (inactive),97.1% (inactive),117% (inactive),113% (inactive),107% (inactive),115% (inactive),110% (inactive),106% (inactive),103% (inactive),94.3% (inactive),95.7% (inactive),99.6% (inactive),107% (inactive)
CCCCCCCCCCCCCCCCCC1OCC(COC(=O)O[C@@H](C(=O)O[C@H]2C[C@@]3(O)[C@@H](OC(=O)c4ccccc4)[C@@H]4[C@]5(OC(C)=O)CO[C@@H]5C[C@H](O)[C@@]4(C)C(=O)[C@H](OC(C)=O)C(=C2C)C3(C)C)[C@@H](NC(=O)c2ccccc2)c2ccccc2)O1 (stereo not given in full),40.3% (inactive),53.4% (inactive),58.8% (inactive),60.5% (inactive),18.2% (inactive),94.8% (inactive),48.6% (inactive),53.2% (inactive),80.9% (inactive),24.7% (inactive),44.4% (inactive),18.8% (inactive),59.3% (inactive),81.8% (inactive),28.1% (inactive),59.1% (inactive),48.4% (inactive),51.2% (inactive),69.8% (inactive),37.8% (inactive)
CO[C@H]1[C@H](O[C@@H]2C[C@@H]3C/C=C/C(=O)O[C@@H](CO)C[C@H](O)[C@@H]4C[C@H](C)[C@H](C/C=C\C=C\[C@H](C)C[C@H](C2)O3)O4)O[C@@H](C)[C@H](O)[C@H]1O,22.5% (inactive),37.9% (inactive),89.5% (inactive),65.8% (inactive),54.5% (inactive),95.2% (inactive),27.2% (inactive),47% (inactive),78.7% (inactive),37.6% (inactive),52.5% (inactive),25.4% (inactive),85.5% (inactive),92.9% (inactive),88% (inactive),86.4% (inactive),14.1% (inactive),70.8% (inactive),9.72% (active),74.7% (inactive)
CCN1C(=O)CC(=O)N(CC)C1=S,82% (inactive),103% (inactive),102% (inactive),172% (inactive),107% (inactive),92.1% (inactive),84.1% (inactive),109% (inactive),97.6% (inactive),115% (inactive),122% (inactive),107% (inactive),95.8% (inactive),107% (inactive),100% (inactive),101% (inactive),111% (inactive),96.9% (inactive),102% (inactive),105% (inactive)
COC(=O)C12C3C4C1C1C2C3C41NC(=O)c1csc([C@@H](C[C@H](C(C)C)N(C)C(=O)[C@@H](NC(=O)[C@H]2CCCCN2C)C2CC2)OC(C)=O)n1 (stereo not given in full),35.8% (inactive),16.5% (inactive),38.5% (inactive),4.51% (active),7.89% (active),22.6% (inactive),-21.1% (active),13% (inactive),22.7% (inactive),-65.4% (active),8.04% (active),8.03% (active),63.9% (inactive),4.12% (active),19.7% (inactive),25.6% (inactive),9.2% (active),-24.4% (active),56% (inactive),9.39% (active)
C#COc1cccc(Nc2ncnc3cc(NC(=O)CF)ccc23)c1,81.4% [6.25 µM] (inactive),83.4% [6.25 µM] (inactive),70.5% [6.25 µM] (inactive),30.3% [6.25 µM] (inactive),21.4% [6.25 µM] (inactive),47.7% [6.25 µM] (inactive),-25.3% [6.25 µM] (active),40% [6.25 µM] (inactive),30.7% [6.25 µM] (inactive),13.2% [6.25 µM] (inactive),76.1% [6.25 µM] (inactive),7.01% [6.25 µM] (active),60.9% [6.25 µM] (inactive),50.9% [6.25 µM] (inactive),84.4% [6.25 µM] (inactive),51.8% [6.25 µM] (inactive),29.9% [6.25 µM] (inactive),29.3% [6.25 µM] (inactive),40.4% [6.25 µM] (inactive),18.7% [6.25 µM] (inactive)
N[C@@H](CCC(=O)CCl)C(=O)O,97.3% [20 µM] (inactive),104% [20 µM] (inactive),98.1% [20 µM] (inactive),95.9% [20 µM] (inactive),106% [20 µM] (inactive),84.6% [20 µM] (inactive),77.1% [20 µM] (inactive),102% [20 µM] (inactive),101% [20 µM] (inactive),106% [20 µM] (inactive),105% [20 µM] (inactive),82.9% [20 µM] (inactive),92.5% [20 µM] (inactive),92.2% [20 µM] (inactive),112% [20 µM] (inactive),98.4% [20 µM] (inactive),98.9% [20 µM] (inactive),104% [20 µM] (inactive),99.9% [20 µM] (inactive),95.9% [20 µM] (inactive)
Oc1ccc(O)c(Cl)c1,96.2% (inactive) and 88.3% (inactive),94.5% (inactive) and 98.5% (inactive),109% (inactive) and 98.2% (inactive),109% (inactive),99.7% (inactive) and 102% (inactive),87.6% (inactive) and 102% (inactive),-92.2% (active) and -1.35% (active),92.5% (inactive) and 111% (inactive),108% (inactive) and 112% (inactive),109% (inactive) and 99.8% (inactive),103% (inactive),89.1% (inactive) and 94.8% (inactive),106% (inactive) and 103% (inactive),67.3% (inactive) and 101% (inactive),93% (inactive) and 113% (inactive),96% (inactive) and 100% (inactive),103% (inactive) and 118% (inactive),84.4% (inactive) and 102% (inactive),88.1% (inactive) and 102% (inactive),95.7% (inactive) and 104% (inactive)
